Assay results reported in PubChem BioAssay AID485341 (National Center for Advancing Translational Sciences (NCATS), 2010).
About 1,700 (0.52%) of roughly 330,000 compounds were called active. Calls come from the whole dose curve; as a rule, active = well fitted inhibition curve with a large enough effect; inconclusive = small, poorly fitted or top-dose-only effect; inactive = no such curve, though single readings can be large or run the other way. The list comes from a sample in which actives are over-represented; it also holds similar structures and randomly drawn compounds. A call without a number means that no potency is given here.

target: Beta-lactamase (Escherichia coli (strain K12)) (UniProt P00811); assay: qHTS Inhibitors of AmpC Beta-Lactamase (assay without detergent); conditions: AmpC nitrocefin hydrolysis, absorbance 480 nm, 0.0001% Triton; series mostly up to 57.1 µM; note: nearly all actives have a fitted effect of over 20% in size
Protocol: NIH Molecular Libraries Probe Production Network [MLPCN] NIH Chemical Genomics Center [NCGC] Assay Provider: Professor Brian Shoichet, UCSF Assay Overview: This aggregation profiling approach exploits the sensitivity of aggregate formation to detergent. Inhibition of b-lactamase is measured in the presence and absence of 0.01% Triton X-100. This particular assay had the prescence of 0.01% Triton X-100. See Pubchem assay "Promiscuous and Specific Inhibitors of AmpC Beta-Lactamase (assay without detergent)" for related screen. Compounds that inhibit only in the absence of detergent are considered likely promiscuous aggregators. A screen of 1,030 compounds was performed in Brian Shoichet's lab in 96-well format. AmpC activity was measured by following the absorbance at 480 nm. Nitrocefin is a chromogenic substrate: while nitrocefin is yellow (lmax 390 nm), the product of its hydrolysis is red (lmax 486 nm, 17,000 M-1). AmpC beta lactamase was provided by Shoichet Lab, UCSF.
Buffer: 20 mM phosphate buffer, pH 7.0 Triton X-100: No Detergent screen: 0.0001%, Detergent screen: 0.01%. Reagents/Controls: Buffer in columns 3 and 4 as negative control (no enzyme). 5.3 nM AmpC in columns 1, 2, 5-48. Titration of UCSF compound 9 control (from 10 mM, then 1:2) pin-transferred to column 2. Column 1 is neutral (100% activity). Assay Steps: Six uL of reagents were dispensed to 1536-well Greiner black clear bottom plates. Compounds and controls (23 nL) were transferred via Kalypsys PinTool. The plates were incubated for 15 min at room temperature, and then 2 uL of 800 uM solution of nitrocefin was added to start the reaction. The plates were immediately transferred to and read every 20 seconds for 4 min on ViewLux (Perkin-Elmer) High-throughput CCD imager using 480 nm absorbance protocol. During dispense, reagent bottles were kept submerged into 4 deg C water bath. Keywords: NIH Roadmap, MLSCN, MLI, MLSMR, qHTS, NCGC, AmpC Beta-Lactamase, Aggregation
Potency is the fitted concentration of half-maximal effect.

Beta-lactamase (Escherichia coli (strain K12)), sequence (P00811 whole entry, looked up): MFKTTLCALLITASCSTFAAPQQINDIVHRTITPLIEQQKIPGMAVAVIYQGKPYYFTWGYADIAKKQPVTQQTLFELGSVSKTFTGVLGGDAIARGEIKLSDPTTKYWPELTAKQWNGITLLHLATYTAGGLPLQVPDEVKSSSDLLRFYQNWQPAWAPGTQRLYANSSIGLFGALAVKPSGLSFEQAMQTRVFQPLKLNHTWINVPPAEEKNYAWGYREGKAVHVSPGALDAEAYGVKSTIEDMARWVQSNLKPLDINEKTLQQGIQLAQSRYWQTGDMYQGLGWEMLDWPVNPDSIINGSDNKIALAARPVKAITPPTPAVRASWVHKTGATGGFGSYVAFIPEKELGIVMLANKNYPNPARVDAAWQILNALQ

Row | Compound | Potency | activity change, negative = inhibition
1 | Cc1csc2ncc(C(=O)N(Cc3ccccc3)c3ccccn3)c(=O)n12 | 5.62 µM (active) | 
2 | O=C1OC(NC(=O)c2ccccc2)C(N2CCOCC2)=C1Cl (stereo unspecified) | inactive | 
3 | C/C(CC(C)C)=N\Oc1nc(C)cc(C)n1 | inactive | 
4 | CCC[C@H]1CCCC/C=C\CCCC(=O)OCCN1C(=O)OC(C)(C)C | inactive | 
5 | NS(=O)(=O)c1ccc(CNC(=O)c2cccc(Oc3ccccc3)c2)cc1 | inactive | 
6 | O=C(NCCc1ccco1)C(=O)NCCC1CCCCN1S(=O)(=O)c1ccccc1 (stereo unspecified) | inactive | 
7 | CN1C(=O)C(CC(N)=O)N(NC(=O)c2ccc(Cl)cc2)C1=S (stereo unspecified) | inactive | 
8 | CCCOC(=O)c1[nH]c2c(c1C)C(=O)CC(c1cc(OC)c(OC)c(OC)c1)C2 (stereo unspecified) | 2.51 µM (active) | 
9 | O=C1Cc2cc(S(=O)(=O)Nc3cccc(F)c3)ccc2N1 | inactive | 
10 | COCCn1c(CN(Cc2ccccc2)Cc2ccccc2)nc2c1c(=O)n(C)c(=O)n2C | inactive | 
11 | O=C(CCc1ccccc1Cl)Nc1ccc(S(=O)(=O)Nc2nccs2)cc1 | inactive | 
12 | Cc1ccc(CCC(=O)Nc2ncc(Cc3cc(Cl)ccc3Cl)s2)o1 | 20 µM (active) | 
13 | CCn1c(SCCC(C)C)nnc1-c1c[nH]c2ccccc12 | inactive | 
14 | Cc1nc(Cl)c2oc3ccccc3c2n1 | 0.158 µM (active) | 
15 | CC[C@]12c3[nH]c4ccc(Cl)cc4c3CCN1C(=O)[C@@H](CC(=O)NCCN1CCOCC1)C[C@@H]2C(=O)N1CCN(C(=O)C2CC2)CC1 | inactive | 
16 | Cc1cc(NC(=O)CSCc2nc(-c3cccc(Cl)c3)oc2C)no1 | inactive | 
17 | COc1cccc(Nc2nnc(SCC(=O)N3CC(=O)Nc4ccccc43)s2)c1 | inactive | 
18 | CCCCn1c(SCC(=O)N2CCCC2=O)nc2cc(S(N)(=O)=O)ccc21 | inactive | 
19 | COC(=O)c1ccc(COc2ccc(C#N)cc2)o1 | inactive | 
20 | Cc1ccc(Sc2cc(N3CCOCC3)nc(-c3ccccc3)n2)cc1 | inactive | 
21 | O=C(CN1C(=O)NC2(CCCCC2)C1=O)NCCC1=CCCCC1 | inactive | 
22 | O=C(CCN1C(=O)C2C3CCC(C3)C2C1=O)Nc1ccc(Cl)cc1Cl (stereo unspecified) | inactive | 
23 | CCOC(=O)c1sc(NC(=O)CSc2nc(O)c(Cc3ccccc3)c(=O)[nH]2)nc1C | 15.8 µM (active) | 
24 | N#C/C(=C(/O)COC(=O)COc1ccc(Cl)cc1)c1nc2ccccc2[nH]1 | 11.2 µM (active) | 
25 | CN(C)c1ccc(C(CNC(=O)c2ccc(F)cc2)c2c[nH]c3ccccc23)cc1 (stereo unspecified) | 14.1 µM (active) | 
26 | Clc1ccc(Cl)c(Oc2ccc(Oc3nc(Cl)ccc3Cl)cc2)n1 | inactive | 

Row | Compound | Potency | activity change, negative = inhibition
27 | COCCn1c(CN2CCC(Cc3ccccc3)CC2)nc2c1c(=O)n(C)c(=O)n2C | inactive | 
28 | Nc1c(N(CCCO)C(=O)C2CCCC2)c(=O)[nH]c(=O)n1Cc1ccccc1 | inactive | 
29 | N#Cc1c(NC(=O)CCCl)sc2c1CCCCC2 | inactive | 
30 | COc1ccc(-n2c(SCC(=O)NCc3cccs3)nnc2-c2ccoc2C)cc1 | inactive | 
31 | Cc1cc(C)cc(C(=O)NC2C(=O)N3C(C(=O)O)=C(CSc4nnc(C)s4)CSC23)c1 (stereo unspecified) | inactive | 
32 | O=c1cc(O)nc(SCc2ccccc2Cl)[nH]1 | 3.16 µM (active) | 
33 | c1nc(COc2nsnc2N2CCOCC2)cs1 | inactive | 
34 | O=C(O)c1ccc(/C=C2\SC(=S)N(NC(=O)c3ccc(Br)cc3)C2=O)cc1 | inactive | 
35 | CC(C)CC(=O)N1CCN(Cc2cccc(Cl)c2)CC1 | inactive | 
36 | O=C(NC1CCN(C(=S)NCc2ccco2)CC1)c1ccc(F)cc1 | inactive | 
37 | O=C(COC(=O)c1ccccc1Cl)NC1CCCCCCC1 | inactive | 
38 | COC(=O)c1c(NC(=O)c2ccc(S(=O)(=O)N3CCOCC3)cc2)sc2c1CCN(C(C)C)C2 | inactive | 
39 | Cc1nc(SCC(=O)N2CC(=O)Nc3ccccc32)c2c(C)c(C)sc2n1 | inactive | 
40 | Cc1nc(SCC(=O)N2CCc3ccccc3C2)c2c(C)c(C)sc2n1 | 0.158 µM (active) | 
41 | COc1ccccc1C(CNC(=O)c1cccc(S(=O)(=O)Nc2ccc(F)cc2)c1)N(C)C (stereo unspecified) | inactive | 
42 | CC(=O)N1C(=O)/C(=C2\SC(=S)N(NC(=O)c3ccc(O)cc3)C2=O)c2ccccc21 | 20 µM (active) | 
43 | Cc1nn(C)c(Cl)c1CN1CCC(Oc2ccc(C(=O)N3CCCC3)cc2)CC1 | inactive | 
44 | Cn1cc(C(=O)NCc2ccccc2F)cn1 | inactive | 
45 | CN(C)/C=N/c1cc(=O)n(C)c(=O)n1CC1CC1 | inactive | 
46 | CCOC(=O)c1cccc(NC(=O)CN(c2ccc(C)cc2)S(=O)(=O)c2c(C)noc2C)c1 | inactive | 
47 | Cc1ccc(CNC(=O)CC(NC(=O)c2ccccc2)c2ccccc2)cc1 (stereo unspecified) | inactive | 
48 | CC1(C)C2CC=C(/C=N/NC(=O)c3ccc(Cl)cc3)C1C2 (stereo unspecified) | 11.2 µM (active) | 
49 | CC1(c2ccccc2Cl)NC(=O)N(CC(=O)NC(=O)NCc2ccco2)C1=O (stereo unspecified) | inactive | 
50 | COc1ccccc1CCNC(=O)C(=O)NCCC1CCCCN1S(=O)(=O)c1cccs1 (stereo unspecified) | inactive | 
51 | CCSc1nc2sc3c(c2c(=O)[nH]1)CC(C)(C)OC3 | inactive | 
52 | CC(C)(C)OC(=O)C1=C(CO)CS[C@@H]2[C@H](NC(=O)Cc3ccccc3)C(=O)N12 | inactive | 

Row | Compound | Potency | activity change, negative = inhibition
53 | C=CC1=C(C(=O)O)N2C(=O)[C@@H](NC(=O)/C(=N\OCC(=O)O)c3csc(N)n3)[C@H]2SC1 | 2 µM (active) | 
54 | Cn1c2cc(B(O)O)sc2c2cnn(Cc3ccccc3F)c(=O)c21 | 2.82 µM (active) | 
55 | CN(C)CCN(Cc1ccccc1)S(=O)(=O)c1csc(C(N)=O)c1 | inactive | 
56 | Cc1ccc(C(=O)NNC(=O)c2cc3cc4ccccc4nc3s2)cc1 | 22.4 µM (active) | 
57 | O=[N+]([O-])c1ccc(N2CCN(S(=O)(=O)c3ccccc3)CC2)cc1N1CCc2ccccc2C1 | inactive | 
58 | CC(NC(=S)Nc1ccccc1)C(c1cccs1)N1CCOCC1 (stereo unspecified) | inactive | 
59 | O=S(=O)(c1ccc(SCc2ccccc2)nc1)N1CCCCCC1 | inactive | 
60 | Oc1c(CN2CCCC2)cc(COCc2ccccc2)c2cccnc12 | inactive | 
61 | CCN(CC)S(=O)(=O)c1ccc(CNC(=O)CN2C(=O)NC3(CCc4ccccc43)C2=O)cc1 (stereo unspecified) | inactive | 
62 | C=CCC1=C/C(=C\c2c(N)n3nc(CC(=O)N4CCOCC4)sc3nc2=O)C=C(OC)C1=O | inactive | 
63 | CC(C)CCn1c(CN(C)Cc2ccccc2)nc2c1c(=O)n(C)c(=O)n2C | inactive | 
64 | C[C@H](NC(=O)c1ccccc1)C(=O)OCC(=O)c1c[nH]c2ccccc12 | inactive | 
65 | O=S(=O)(Nc1cccc(-c2ccc(N3CCOCC3)nn2)c1)c1ccc(Cl)c(Cl)c1 | inactive | 
66 | Cc1cc(NC(=O)C(C)N2C(=O)c3ccccc3S2(=O)=O)no1 (stereo unspecified) | 25.1 µM (active) | 
67 | O=C(Nc1ccc(S(=O)(=O)N2CCc3ccccc3C2)cc1)c1ccccc1 | inactive | 
68 | Cc1csc(=O)n1CC(=O)Nc1ccc(S(C)(=O)=O)cc1 | inactive | 
69 | Cn1c(=O)n(C)c2cc(NS(=O)(=O)c3ccc(F)cc3)ccc21 |  | -28.5% [at 2.29 µM] (inactive)
70 | Cc1cc2ccccn2c1C(=O)c1cccc(F)c1 | inactive | 
71 | O=C1C(Cl)=C(N2CCOCC2)C(=O)N1c1ccccc1 | inactive | 
72 | Cc1ccc(NC(=O)c2cccc(S(=O)(=O)N3CCCc4ccccc43)c2)nc1 | inactive | 
73 | COc1ccc(C(=O)NCC2CCCN2S(=O)(=O)c2cccs2)cc1OC (stereo unspecified) | inactive | 
74 | Cc1ccc(C(=O)Oc2coc(CSc3nnc(NC(=O)c4cccs4)s3)cc2=O)cc1C | 7.08 µM (active) | 
75 | CN(c1ccccn1)c1ncnc2[nH]ncc12 | inactive | 
76 | O=C(COc1ccc([N+](=O)[O-])cc1)Nc1cccc(C(=O)Nc2ccccc2C(=O)O)c1 | inactive | 
77 | Cc1ccc(-n2c(C)cc(C(=O)CSc3nnc4ccccn34)c2C)cc1 | inactive | 
78 | Cc1ccc(CNC(=O)CCNS(=O)(=O)c2cccc3nonc23)cc1 | inactive | 

Row | Compound | Potency | activity change, negative = inhibition
79 | CCOc1ccc(N2C(=O)CSC2=NC#N)cc1 | inactive | 
80 | N#Cc1ccccc1Sc1ccccc1C(=O)OCC(=O)NC1CCCCC1 | 35.5 µM (active) | 
81 | O=C(NCC(c1ccco1)N1CCc2ccccc21)c1cccc(F)c1 (stereo unspecified) | inactive | 
82 | O=C1CCN(Cc2ccc([N+](=O)[O-])cc2)CCN1[C@H](CO)Cc1ccccc1 | inactive | 
83 | CC1=CC2=NC(=O)CC(C)(C(=O)N(CC(=O)NC(C)(C)C)Cc3ccccc3)N2C=C1 (stereo unspecified) | inactive | 
84 | Cc1cc2ccccn2c1C(C[N+](=O)[O-])c1c(F)cccc1Cl (stereo unspecified) | inactive | 
85 | CC/C(C)=N/Nc1nc2sc3c(c2c(=O)[nH]1)CC(C)(C)OC3 | 1.12 µM (active) | 
86 | COCCN(CCOC)S(=O)(=O)c1ccc(C(=O)Nc2nc3c(s2)CCc2ccccc2-3)cc1 | inactive | 
87 | Cc1ccc(Cc2cnc(N)s2)o1 | inactive | 
88 | COC(=O)CSc1snnc1-c1ccc(Cl)c(Cl)c1 | inactive | 
89 | CC(C)(C)NC(=O)NC(=O)COC(=O)Cc1c(F)cccc1Cl | inactive | 
90 | O=C(CSc1nnc(-c2cccs2)n1Cc1ccccc1)N1CCc2ccccc2C1 | inactive | 
91 | Cc1oc2nc(SCC(=O)Nc3ccc(S(N)(=O)=O)cc3)nc(NC(=O)c3ccccc3)c2c1C | inactive | 
92 | Cn1c2c(c(=O)n(C)c1=O)CN(Cc1ccco1)CN2 | inactive | 
93 | Cc1ccc(N2C(=O)C3N=NN(CC(=O)N4N=C(c5cccc6ccccc56)CC4c4ccccc4)C3C2=O)cc1 (stereo unspecified) | inactive | 
94 | Cc1ccc(C(=O)NNC(=O)CSc2nnc3ccccn23)cc1 | inactive | 
95 | Cc1ccc2c(c1)C(c1ccccc1)N(C(=O)c1ccc(F)cc1)CC(=O)N2 (stereo unspecified) | inactive | 
96 | Cn1cccc1/C=C1\SC(=S)N(NC(=O)c2ccc(Cl)cc2)C1=O | inactive | 
97 | CCCc1noc2c1/C(=N\O)CCC2 | inactive | 
98 | Cc1cc(=O)[nH]c(SCc2cccc(F)c2)n1 | inactive | 
99 | CC(=O)Nc1ccc(C(=O)OCC(=O)Nc2ccc([N+](=O)[O-])cc2C(F)(F)F)cc1 | inactive | 
100 | Clc1ccccc1-c1cc(COc2ccc3ccccc3c2)no1 | inactive | 
101 | COc1cccc(/C=N/NC(=O)CNC(=O)c2ccc(S(=O)(=O)N3CCOCC3)cc2)c1OC | inactive | 
